According to PubChem BioAssay (EPA / NIEHS):
Where “and” joins values, the source holds several entries; their conditions need not be identical. Identical values can stand only once. More than one record can exist for a structure, and the calls need not agree. Calls of active or inactive are those of the source. Rule for the calls: active = hit-call score of the fitted dose curve at least 0.9, where 1 is the maximum; inactive = score below 0.9.

These compounds were tested on Decorin, DCN (gene 1634) (assay: BSK_MyoF_Decorin: BioMAP Diversity Plus: MyoF Assay for Decorin Biomarker Activity (AID 2284265)). Settings: primary human lung fibroblasts.
Protocol: BSK_MyoF is a cell-based, multiplexed-readout assay that uses lung fibroblasts, […], with measurements taken at 24 hours after chemical dosing in a microplate: 96-well plate.BSK_MyoF_Decorin is an assay component measured in the BSK_MyoF assay. It measures Decorin antibody related to regulation of gene expression using ELISA technology.Data from the assay component BSK_MyoF_Decorin was analyzed at the endpoint, BSK_MyoF_Decorin, in the positive analysis fitting direction relative to DMSO as the negative control and baseline of activity. Using a type of binding reporter, gain or loss-of-signal activity can be used to understand protein changes. To generalize the intended target to other relatable targets, this assay endpoint is annotated to the 'cell adhesion molecules' intended target family, where the subfamily is 'decorin'.
The levels of cell surface (or secreted, indicated by the prefix "s") biomarker endpoints were measured by ELISA. Overt cytotoxicity to cells in confluent adherent cultures (all systems other than the BT system) was assessed by measuring total protein levels using sulforhodamine B (SRB) staining in parallel cultures at the time of biomarker measurements, indicated as SRB endpoints. For proliferation assays for adherent cell types, individual cell types are cultured at sub-confluence and relative cell numbers quantified by SRB staining at time points optimized for each system (48 h: 3C and CASM3C systems; 72 h: BT and HDF3CGF systems; 96 h: SAg system). SRB was performed by staining cells with 0.1% SRB after fixation with 10% TCA and reading wells at 560 nm.Viability and proliferation of PBMC (T cells) was quantified by Alamar Blue reduction for the SAg and BT systems. For PBMC viability (referred to as PBMC Cytotoxicity within the assay endpoint names), cells were plated (75,000/well in a 96-well plate) and then chemical samples added for 1 h before addition of activators, SEB and TSST-1 (20 ng/mL final concentration each). Cells were incubated for 90 h. Then, Alamar Blue (20 uL/well) (Invitrogen, Cat DAL1100) was added for 6 h, and the plates were read with a fluorescence microplate reader at 546/580 nm (excitation/emission). For PBMC proliferation, cells were plated and activated as above but incubated for only 16 h prior to addition of Alamar Blue. Plates were read after 6 h.

Compound	outcome	AC50
FC(F)(F)C(F)(F)C(F)(F)CC1CO1 (stereo not given)	inactive	
C[C@]12CC[C@H]3C(=CCc4cc(O)ccc43)[C@@H]1CCC2=O	inactive	
Cc1cc(O)c(C(C)(C)C)cc1C(C)(C)C		5.16 µM (active)
O=C(O)CCC(F)(F)C(F)(F)C(F)(F)F	inactive	
CO[Si](C)(CCC(F)(F)C(F)(F)C(F)(F)C(F)(F)C(F)(F)C(F)(F)F)OC	inactive	
O=C(O)C(F)(F)C(F)(F)C(F)(F)OC(F)(F)F	inactive	
CC1=CC2C3C=CC(C3)C2C1C (stereo not given)	inactive	
NC(=O)C(F)(F)C(F)(F)C(F)(F)C(F)F	inactive	
COC(F)(C(F)F)C(F)(F)F (stereo not given)	inactive	
NC(=O)C(F)(F)C(F)(F)C(F)(F)C(F)(F)C(N)=O	inactive	
O=S(=O)(Cl)C(F)(F)C(F)(F)C(F)(F)C(F)(F)C(F)(F)C(F)(F)C(F)(F)C(F)(F)F	inactive	22.3 µM (active)
CCN(CCO)S(=O)(=O)C(F)(F)C(F)(F)C(F)(F)C(F)(F)C(F)(F)C(F)(F)C(F)(F)C(F)(F)F	inactive	19.4 µM (active)
NS(=O)(=O)C(F)(F)C(F)(F)C(F)(F)C(F)(F)C(F)(F)C(F)(F)F	inactive	
CCN(CC)c1ccc(N=Nc2ccccc2)cc1	inactive	
O=C(Cl)C(F)(F)C(F)(F)C(F)(F)C(F)(F)C(F)(F)C(F)(F)F	inactive	
CCOC(=O)CC(=O)C(F)(F)C(F)(F)F	inactive	
CCN(CC)c1ccc(C=O)c(O)c1	inactive	
CC(C)CCCC(C)CCO (stereo not given)	inactive	
CCN(CC)c1ccc2c(c1)Oc1cc(N(CC)CC)ccc1C21OC(=O)c2ccccc21	inactive	

Compound	outcome	AC50
Cc1ccc(O)c(-n2nc3ccccc3n2)c1	inactive	
O=C(O)C(F)(F)C(F)(F)C(F)(F)C(=O)O	inactive	
FC(F)(F)C(F)(F)C(F)(F)C(F)(F)C(F)(F)C(F)(F)CC[Si](Cl)(Cl)Cl	inactive	
O=C(O)CCC(F)(F)C(F)(F)C(F)(F)C(F)(F)C(F)(F)C(F)(F)C(F)(F)F	inactive	
O=C(O)C(F)(F)OC(F)(F)C(F)(F)OC(F)(F)C(F)(F)OC(F)(F)F	inactive	
C=CC(=O)OCCC(F)(F)C(F)(F)C(F)(F)C(F)(F)F	inactive	
OCC(F)(F)C(F)(F)C(F)(F)C(F)(F)C(F)(F)C(F)(F)C(F)(F)C(F)(F)CO	inactive	
NC(=O)C(F)(F)C(F)(F)C(F)(F)F	inactive	
Cc1ccc(S(=O)(=O)C(I)I)cc1		5.2 µM (active)
CC(C)(C)c1cc(CCC(=O)NCCCCCCNC(=O)CCc2cc(C(C)(C)C)c(O)c(C(C)(C)C)c2)cc(C(C)(C)C)c1O	inactive	
OCCCC(F)(F)C(F)(F)C(F)(F)C(F)(F)C(F)(F)C(F)(F)C(F)(F)C(F)(F)F		16.4 µM (active) and 14.4 µM (active)
C=CC(=O)OCC(F)(F)C(F)(F)C(F)(F)C(F)(F)C(F)(F)C(F)(F)C(F)(F)C(F)F	inactive	10.3 µM (active)
O=C=NCc1cccc(CN=C=O)c1	inactive	
Cc1cnccn1	inactive	
FC(F)(F)C(F)(F)C(F)(F)C(F)(F)C(F)(F)C(F)(F)C(F)(F)CCI	inactive	
NC(=O)C(F)(F)C(F)(F)C(F)(F)C(F)(F)C(F)(F)C(F)(F)C(F)(F)F	inactive	
NCC(F)(F)C(F)(F)C(F)(F)C(F)(F)C(F)(F)C(F)(F)C(F)(F)C(F)(F)F	inactive	
CNS(=O)(=O)C(F)(F)C(F)(F)C(F)(F)C(F)(F)C(F)(F)C(F)(F)C(F)(F)C(F)(F)F	inactive	
